# PubChem BioAssay AID2284171 (EPA ToxCast)
# Records with an inconclusive call do not appear. Activity calls are given as the source filed them. How the source made its calls: active means hit-call score of the fitted dose curve at least 0.9, where 1 is the maximum; inconclusive means response in the unintended direction; inactive means score below 0.9.
# Experiment: ERF_FR_GPCR_rPY2: Eurofins (ERF) G Protein-Coupled Receptor (GPCR) Radioligand Binding LeadHunter Assay for rat P2Y Receptor (Non-Selective) Agonism
# Method: ERF_FR_GPCR_rPY2 is a biochemical, single-readout assay that uses extracted gene-proteins in a cell-free assay. Measurements were taken 1 hour after chemical dosing in a 96-well plate. See Non-Selective Rat P2Y GPCR Binding (Agonist Radioligand) Assay, Cerep.ERF_FR_GPCR_rPY2 is an assay component calculated from the ERF_FR_GPCR_rPY2 assay. It is designed to measure radioligand binding using a type of binding reporter as detected by scintillation counting with radiometry technology.Data from the assay component ERF_FR_GPCR_rPY2 was analyzed at the assay endpoint, ERF_FR_GPCR_rPY2, in the positive analysis fitting direction relative to DMSO as the negative control and baseline of activity. Using a type of binding reporter, gain-of-signal activity can be used to understand changes in binding as they relate to gene P2RY1. To generalize the intended target to other relatable targets, this assay endpoint is annotated to the gpcr intended target family, where the subfamily is P2Y.
# Rat cells are incubated for 60 minutes at room temprature with [35S]dATPalpha S (10 nM) ligand and Datpalphas as control inhibitor. Test Sample Requirements: Minimum for 1) Screen: 60 ul of 10 mM stock -OR- 1 mg (pre-weighed) for 10 uM final testing. 2) Dose Response: 90 ul of 10 mM stock -OR- 1 mg (pre-weighed) for a top concentration at 10 uM.
row,SMILES,AC50
1,O=C(/C=C/c1ccc(O)cc1)CC(=O)/C=C/c1ccc(O)cc1,937 nM (active)
